Data from the OligoGym collection.

Biological target: HEPH
Test: pooled miR-30 sensor sort-seq; sequence = guide strand
Details: shRNA
Note: reference of the scale not given here.

Sequence	sensor-assay potency score (higher = more potent)
TACAGCTTTCTTGTATCTGGAA	-0.122
TAGATGGTCTTCTTGTAGGTTC	-0.407
TATGTCACTGTCCAGAGGCTGG	-1.3

Biological target: HERC1
Test: as above
Details: shRNA

Sequence	sensor-assay potency score (higher = more potent)
TTCATAGGCATACTGCTCCTGA	-0.419
TATTCATGTAAAACTGTCCTTT	-0.17
TAGTGGTTGAGAAACATTCTAA	-0.582
TTCTGCACTAGTCACATTGGTC	-0.675
TAACAGACACATCCTTTCGATA	-0.966
TATTGTAACCCACTTCTGCGGT	-0.596
TAGTTGTCCATGTCGATTGAGC	-0.739
TAACAGAATGGACATCTGCTGA	-0.647
TTCTCCAACCAGCTTAACCTTC	-1.11
TTGTCCATGTCGATTGAGCGGC	-0.831
TTATGTTCTTATAACATCTATG	-0.965
TTTCTGTAGTGAACATAGCAGT	-0.617

Biological target: HERC3
Test: as above
Details: shRNA

Sequence	sensor-assay potency score (higher = more potent)
TAACTTCTCAAATAACACCCTA	-0.57
TTGTGCTCTACAAAACACGTGT	0.203
ATAATATCTGAACAACACCATT	-1.67
TTATCTAGTACTTTGCTGGGGT	0.669
TACTTTGCCACCACACACCTTT	0.0362
TTCAGCTTTTGTATTAACCTGG	0.299
TTGAACTATATGCACACACATA	-1.08
TACATTGAGTAACTTCTTGTAG	0.402
TAGCTTTCTCGGCAGATCGTGA	-0.772
TATCTGAACAACACCATTGATT	-0.697
TTTACATTGAGTAACTTCTTGT	-0.154

Biological target: HES7
Test: as above
Details: shRNA

Sequence	sensor-assay potency score (higher = more potent)
TATCTCCGCTTTCTCCAGCTTC	-1.2
AACCGGACAAGTAGCAGCTGGC	-1.06
TTCGCTCCCTCAAGTAGCCCAC	-0.598
TTTCTCCAGCTTCGGGTTCCGG	-1.22
TCCGCTTTCTCCAGCTTCGGGT	-1.29
TTCCGGAGGTTCTGGTCCCGGG	-1.41
AGCGGCTTGAGCATCTTGGGGC	-0.755
AAGCGAAGCAGGCACTCGCGGA	-1.48
ATATAGACCACATCTCACCCGC	-0.0228
TTGGGCGCCCCGTCTTGTCTGT	-1.06
TTTGGGGCGCAGATAGCCGTGC	-0.737
AAACCGGACAAGTAGCAGCTGG	-0.705
